Assay outcomes (PubChem BioAssay)
D2 ag-1 – human D2 receptor agonism in beta-arrestin assay. activation, % (no concentration beside the values). 360,000 tested, 0.084% active. DiscoveRx PathHunter D2 beta-arrestin, luminescence, 90 min; 100% = 57 uM dopamine signal; in the data active means activation above about 40%
Target sequence (P14416 whole entry, looked up): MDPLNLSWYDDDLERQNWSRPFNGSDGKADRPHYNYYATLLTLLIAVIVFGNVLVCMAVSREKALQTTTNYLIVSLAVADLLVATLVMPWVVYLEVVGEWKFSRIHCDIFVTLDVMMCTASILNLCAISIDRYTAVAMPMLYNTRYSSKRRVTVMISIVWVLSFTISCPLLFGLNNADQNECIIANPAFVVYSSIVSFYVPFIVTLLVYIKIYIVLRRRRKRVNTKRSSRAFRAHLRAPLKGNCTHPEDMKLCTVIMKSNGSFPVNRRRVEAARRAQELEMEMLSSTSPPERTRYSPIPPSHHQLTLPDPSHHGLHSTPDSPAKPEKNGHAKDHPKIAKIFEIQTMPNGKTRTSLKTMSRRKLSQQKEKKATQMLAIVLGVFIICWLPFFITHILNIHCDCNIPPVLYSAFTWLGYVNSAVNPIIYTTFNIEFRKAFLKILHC
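Agonist mode: compounds alone added to overnight-plated D2 PathHunter cells for 90 min at 37 C, with 57 uM final dopamine (EC100) defining full response. Beta-arrestin recruitment detected by chemiluminescent reagent, read after 1 h at ambient temperature.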
D2 PAM-1 – human D2 receptor positive allosteric modulation | 360,000 tested, 0.23% active | DiscoveRx D2 beta-arrestin cells, luminescence, 90 min; 100% = 57 uM dopamine signal | AID 624464 | P14416 | potentiation, % (concentration not given with the values); in the data active means potentiation above about 50%
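PathHunter beta-arrestin assay in DiscoveRx D2 cells. Compounds were added with an EC20 of dopamine (50 nM final) for 90 min at 37 deg C. Luminescence was read 1 h after detection reagent, with 57 uM dopamine as the EC100 control.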
D2 antagonist – antagonists of human D2 dopamine receptor; HEK293 TREx D2 cells, calcium flux, dopamine EC80; 340,000 tested, 2% active; inhibition, % at 10 µM; in the data active means inhibition above about 30%; inactive means below that, where a call was filed
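Calcium flux kinetic readout in an inducible HEK293 TREx D2 line plated overnight at 30 C. After 180 s compound exposure, an EC80 dopamine challenge follows with another 180 s kinetic read to detect antagonism.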
D2 ag-2 – agonists of human D2 dopamine receptor; P14416; HEK293 T-REx D2 cells, calcium flux agonist mode; activation, % at 2 µM; 340,000 tested, 0.53% active; AID 485358;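 active means activation over 3 SD above normal in the single-dose calcium agonist read, cut at about 30% in these data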
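Agonism is scored from calcium flux in a force-coupled, inducible HEK293 cell line expressing D2, read kinetically for 180 s after compound addition against dopamine controls.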
D2 PAM-2 – positive allosteric modulators of human D2 dopamine receptor | potentiation, % at 10 µM | 340,000 tested, 0.34% active | HEK293 T-REx D2, calcium flux, EC20 dopamine potentiation | P14416 | AID 485347;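 active means potentiation over 3 SD above the plate norm, cut at about 30% in these data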
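Potentiation of an EC20 dopamine calcium response is measured in a force-coupled, tetracycline-inducible Hek293 Trex D2 line. Compound-only kinetic reads over 180 s flag agonists before dopamine addition.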
Hits are given with their value; ! = not active in a repeat. Sampled rows, rich in hits. Any-hit rate of the full collection: about 2.4%.

CCCC(=O)Nc1cc(C)c2c(=O)oc3ccccc3c2n1 was read as D2 ag-1 inactive, D2 PAM-1 inactive, D2 antagonist inactive, D2 ag-2 inactive and D2 PAM-2 inactive.
Screening COc1ccccc1N1CCN(C(=O)C2CC=CCC2C(=O)O)CC1 (centres undefined) returned D2 ag-1 inactive, D2 PAM-1 inactive, D2 antagonist 32.9, D2 ag-2 inactive and D2 PAM-2 inactive.
`CCc1nc2nc(C)c(NS(=O)(=O)c3cccs3)c(=O)n2[nH]1` gave D2 ag-1 inactive, D2 PAM-1 inactive, D2 antagonist inactive, D2 ag-2 inactive and D2 PAM-2 51.4.
`N/C(=N\OC(=O)c1ccc([N+](=O)[O-])cc1Cl)c1ccccn1` gave D2 ag-1 inconclusive, D2 PAM-1 inactive, D2 antagonist inactive, D2 ag-2 inactive and D2 PAM-2 inactive.
CCOc1ccc2nc(NC(=O)COC)sc2c1 was read as D2 ag-1 inactive, D2 PAM-1 inactive, D2 antagonist inactive, D2 ag-2 inactive and D2 PAM-2 33.9.
Screening Cc1[nH]n2c(=O)cc(Cc3ccccc3)nc2c1C#N returned D2 ag-1 inactive, D2 PAM-1 inactive, D2 antagonist 42, D2 ag-2 inactive and D2 PAM-2 inactive.
For CCc1nnc(NC(=O)CSc2nccn2Cc2ccc(F)cc2)s1 the results were D2 ag-2 inactive and D2 PAM-2 inactive.
For O=C(O)CCCCCNS(=O)(=O)/C=C/c1ccccc1 the results were D2 ag-1 inactive, D2 PAM-1 inactive, D2 antagonist inactive, D2 ag-2 inactive and D2 PAM-2 inactive.
`CCOc1ccc(NC(=O)NCc2ccccn2)cc1` gave D2 ag-1 inactive, D2 PAM-1 inactive, D2 antagonist inactive, D2 ag-2 inactive and D2 PAM-2 inactive.
CCOC(=O)N1CCC(NCCNC(=O)c2ccc(F)c(F)c2)CC1 was read as D2 ag-1 inactive, D2 PAM-1 inactive, D2 antagonist 59, D2 ag-2 inactive and D2 PAM-2 inactive.
`Cc1cccc(C(=O)O/N=C(\N)c2cccc([N+](=O)[O-])c2)c1` gave D2 ag-1 inactive, D2 PAM-1 inactive, D2 antagonist inactive, D2 ag-2 inactive and D2 PAM-2 inactive.
CCc1nc2nc(C)c(NS(=O)(=O)c3ccc(F)cc3)c(=O)n2[nH]1 was read as D2 ag-1 inactive, D2 PAM-1 inactive, D2 antagonist inactive, D2 ag-2 inactive and D2 PAM-2 inactive.
CCOc1ccc(N2CC(C(=O)Nc3ccccc3F)CC2=O)cc1 (centres undefined) was read as D2 ag-1 inactive, D2 PAM-1 inactive, D2 antagonist 34, D2 ag-2 inactive and D2 PAM-2 inactive.
CSc1cccc(NC(=O)C2CCCN(S(=O)(=O)c3cnc[nH]3)C2)c1 (centres undefined) was read as D2 ag-1 inactive, D2 PAM-1 inactive, D2 antagonist 31, D2 ag-2 inactive and D2 PAM-2 inactive.
Cc1nc([N+](=O)[O-])c(Br)n1CC(=O)c1ccc(F)cc1 was read as D2 ag-1 inactive, D2 PAM-1 inactive, D2 antagonist 33.6, D2 ag-2 inactive and D2 PAM-2 inactive.
CCc1ccccc1NC(=O)Cn1nnc(C(=O)NCc2cccc(OC)c2)c1N was read as D2 ag-1 inactive, D2 PAM-1 inactive, D2 ag-2 inactive and D2 PAM-2 70!.
Screening CC1(C)CC(=O)c2sc(NS(=O)(=O)c3ccc([N+](=O)[O-])cc3)nc2C1 returned D2 ag-1 inactive, D2 PAM-1 54, D2 antagonist inactive, D2 ag-2 inactive and D2 PAM-2 inactive.
`Cc1ccc(C2(C)NC(=O)N(CCOc3ccccc3)C2=O)cc1` (centres undefined) gave D2 ag-1 inactive, D2 PAM-1 inactive, D2 antagonist inactive, D2 ag-2 inactive and D2 PAM-2 inactive.
`O=C(c1ccc(Br)cc1)N1CCN(CCc2ccncc2)CC1` gave D2 ag-2 inactive and D2 PAM-2 inactive.
For CCOc1ccc(CCNC(=O)Cn2nc(-c3ccc(C)cc3)ccc2=O)cc1OCC the results were D2 ag-2 inactive.
CC1(C2CC2)NC(=O)N(CC(=O)NCc2ccc(Cl)cc2Cl)C1=O (centres undefined) was read as D2 ag-1 inactive, D2 PAM-1 inactive, D2 antagonist 40, D2 ag-2 inactive and D2 PAM-2 inactive.
Screening COc1cccc(CC2(CO)CCN(Cc3ccc4cccc(F)c4n3)CC2)c1 returned D2 ag-1 inactive, D2 PAM-1 inactive, D2 antagonist 62, D2 ag-2 inactive and D2 PAM-2 inactive.
